Sm TGR block – S. mansoni TGR enzyme inhibition; Q962Y6; purified TGR, DTNB reduction, TNB absorbance 405 nm; Potency, µM (series often up to 114 µM), inactives show at the highest dose activity change, negative = inhibition, hits mostly inhibitors; hit rate 3% among 360,000; also: potency is read from the fitted curve at half-maximal effect; % is scaled to controls: 0 for no effect and ±100 for the full control effect; nearly all actives have a fitted effect of over 60% in size
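Kinetic colorimetric format: TGR-catalysed, NADPH-driven DTNB reduction monitored via TNB absorbance. Enzyme dispensed at 20 nM; compound exposure 15 min at room temperature before reaction start.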
Pf growth 96h – P. falciparum growth inhibition at 96 hours | P. falciparum luciferase reporter growth, 96 h | AID 504834 | Potency, µM (highest dose often 28.7 µM), inactives show top-dose activity change, negative = inhibition, usual class: inhibitors | hit rate 6.9% among 320,000; also: potency is read from the fitted curve at half-maximal effect; % is scaled to controls: 0 for no effect and ±100 for the full control effect
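Erythrocytes infected with luciferase-expressing P. falciparum were dispensed at 2% hematocrit and 0.05% parasitemia (final), then incubated with compounds 96 hours at 37 C in 5% CO2. Luminescence after detection reagent addition reported growth.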
Pf growth 48h – P. falciparum growth inhibition at 48 hours (one generation). P. falciparum luciferase growth in erythrocytes, 48 h. Potency, µM (top dose mostly 28.7 µM), for the others: top-dose activity change, negative = inhibition, hits mostly inhibitors. hit rate 5.9% among 310,000; also: potency is read from the fitted curve at half-maximal effect; % is scaled to controls: 0 for no effect and ±100 for the full control effect
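Erythrocytes infected with P. falciparum carrying an integrated firefly luciferase reporter (2% hematocrit, 0.1% parasitemia final) were exposed to compounds in RPMI 1640 with 0.5% Albumax at 37 C, 5% CO2. Growth inhibition was scored as reduced luminescence.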
Shiga inhibitor – inhibitors of Shiga toxin in Vero cells; Vero cells, Shiga toxin protein synthesis inhibition reporter; inhibition, % at 38.7 µM; hit rate 9.2% among 290,000; in the data active = inhibition mostly above about 28%, no sharp cut-off; inactive = mostly below about 43%; also: 0% is about no effect
CHX counter – counter-screen hit for Shiga toxin inhibitors, cycloheximide; cell reporter, cycloheximide protein synthesis inhibition counterscreen; max response, %; hit rate 12% among 300,000; AID 2314; in the data active = max response mostly above about 13%, no sharp cut-off; inactive = mostly below about 14%; also: read at 38.3 µM for the half of the compounds with a filed dose; 0% is about no effect
NS1 inh – inhibitors of influenza NS1 protein function | Potency, µM (doses to about 46.1 µM), inactives show top-dose activity, positive = more growth | hit rate 0.4% among 270,000; calls by dose curve; also: potency is read from the fitted curve at half-maximal effect; actives are rising curves; nearly all actives have a fitted effect of over 50% in size
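OD600 was taken as the measure of yeast growth restored by compound in an NS1-expressing S. cerevisiae strain. Cells had been washed out of glucose medium and diluted 1:100 into galactose -URA medium, pH 6.0.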
* marks the source's active call; other numbers are inactive results; i = inactive; ? = inconclusive; · = not tested or not shown; [ ] = remark or other dose. Only some compounds are listed: those with a hit (about 21% of all), similar ones and a draw of the others. Unless noted, calls follow the shape of the dose curve; as a rule, active = well fitted curve in the direction sought with a large enough effect; inconclusive = small, poorly fitted or top-dose-only effect, or another doubt; inactive = no such curve, though single readings can be large; an effect the other way counts as inactive or inconclusive.

SMILES | Sm TGR block | Pf growth 96h | Pf growth 48h | Shiga inhibitor | CHX counter | NS1 inh
COc1ccc(C(=O)Nc2cc(OC)nc(OC)n2)cc1 | -18% | -1% | 164% | 53* | 19* | -9%
Cc1ccc(S(=O)(=O)Cc2nnnn2-c2ccccc2)cc1 | 7% | 6.6µM* | -4% | -6 | -4 | 4%
O=C1C(Nc2ccc(O)cc2)=C/C(=N/S(=O)(=O)c2cccs2)c2ccccc21 | -17% | 0.47µM* | ? | 20 | 21* | ·
C[C@H](O)Cc1cn(-c2cc3cc(C#Cc4ccsc4)ccc3oc2=O)nn1 | -20% | 24% | 10% | · | · | ·
O=C1c2ccccc2-c2nnc(-c3ccc(O)cc3)cc21 | 2% | -24% | 97% | 26 | 20* | 1%
CCOC(=O)c1[nH]c(C)c(C(=O)NCc2ccco2)c1C | -3% | 3% | 17% | -12 | 0 | 3%
FC(F)(F)c1cc(Cl)c2nnc(-c3cccnc3)n2c1 | 17% | 53% | 50% | -5 | -4 | 11%
COc1cc(CN2CCC(n3nccc3NC(=O)c3ccc4c(c3)OCO4)CC2)ccc1O | ? | ? | ? | 21 | -2 | 12%
COc1ccc(CCNC(=O)NC23CC4CC(CC(C4)C2)C3)cc1 | 5% | · | -3% | 62 | 30 | -13%
Clc1ccc(-c2nnc(N3CCCC3)nn2)cc1 | 0% | 0.59µM* | 0.37µM* | 145* | 34* | -34%
CCOc1ccc(N(CC(=O)NCc2ccccc2OC)S(C)(=O)=O)cc1 | 5% | · | 41% | 92* | 43* | -3%
CC(=O)N[C@H](C(=O)O)C(C)(C)SN=O | · | · | · | · | · | -7%
O=C(O)c1cccc(NC(=S)N/N=C/c2cccnc2)c1 | 3% | ? | i | 54 | 17* | 10%
CC(C)Oc1ccc(C(=O)Nc2ccc(N3CCCCC3)cc2)cc1 | 4% | ? | ? | 22 | -2 | 15%
O=C(c1ccc(OC(F)(F)F)cc1)c1ncc[nH]1 | -15% | 99% | 103% | 65* | 39* | -2%
C#CCOCCOCCOCCNc1nc(N2CCN(C(=O)Cn3cc(CCCCN)nn3)CC2)nc(N2CCN(C(=O)Cn3cc(CCCN=C(N)N)nn3)CC2)n1 | -12% | 0.83µM* | ? | · | · | ·
CCCOc1ccc(N2C(=O)CC(N(Cc3ccco3)C(=O)CC)C2=O)cc1 (stereo not drawn) | 14µM* | 51% | ? | 1 | -2 | 4%
Cn1c(NCc2ccccc2Cl)nc2ccccc21 | · | · | · | · | · | 1%
CCOc1ccc(CCNC(=O)Cn2nc(CC)n3c(cc4ccccc43)c2=O)cc1 | 2% | · | · | · | · | ·
COc1ccccc1N1CCN(C(=O)COc2ccc(Cl)cc2Br)CC1 | -22% | 8.3µM* | -27% | 20 | 2 | -142%
CCN(CCCCO)c1nc(C)nc2c1c(C)c(C)n2-c1c(C)cc(C)cc1C | · | · | · | -10 | -8 | ·
O=C(O)c1ccc(N[C@@H]2OC[C@@H](O)[C@@H](O)[C@@H]2O)cc1 | · | 3% | -3% | · | · | ·
CC(C)(C)c1ccc(C(=O)NCC(=O)OCc2ccc([N+](=O)[O-])cc2)cc1 | 4% | 0.52µM* | 4% | -8 | -4 | 5%
CCc1nc(N2CCC(C)CC2)c2oc3ccccc3c2n1 | -11% | -3%[5.75 µM] | ? | -19 | -5 | -110%
CCOc1ccc(Nc2ncnc(N)n2)cc1 | -11% | · | 43% | 45* | 18 | -9%
SMILES | Sm TGR block | Pf growth 96h | Pf growth 48h | Shiga inhibitor | CHX counter | NS1 inh
COc1cccc(CC2(CO)CCCN(Cc3ccc4c(c3)OCCO4)C2)c1 (stereo not drawn) | 5% | 10µM* | -36% | -16 | -1 | 1%
COc1ccc2c(=O)c3c(=O)n(Cc4ccco4)c(C4CCCCC4)nc3oc2c1 | -13% | ? | ? | 20 | -4 | 1%
CC(C)NC[C@H](O)c1ccc(O)c(O)c1 | 45µM* | 8% | -11% | · | · | 0%
O=C(c1ccc(S(=O)(=O)N2CCCC2)cc1)N1CCCc2ccccc21 | -2% | -7% | 34% | 30 | 2 | -54%
CCC1CN(C(=O)N2CCC(C(=O)NCc3ccccc3OC)CC2)c2ccccc2O1 (stereo not drawn) | 12% | 13µM* | ? | -18 | -8 | 5%
O=C(COc1ccc2c(-c3ccccc3)cc(=O)oc2c1)NCCCN1CCOCC1 | 0% | ? | -23% | 23 | 12* | 7%
COc1ccc(-n2nc(C(=O)NCC(=O)Nc3cc(OC)ccc3OC)c3ccccc3c2=O)cc1 | -4% | ? | 3.3µM* | -5 | -9 | -4%
CC(=O)Nc1nnc(SCc2ccccc2F)s1 | 0% | · | 73% | 44* | 24* | -48%
Cc1[nH]c2ccccc2c1C(=O)C(=O)NCC1CCCO1 (stereo not drawn) | -3% | 24% | -29% | -13 | 7 | ·
O=C(NCc1ccc2c(c1)OCO2)Nc1cccc(Cl)c1 | 9% | 2% | 22% | 57* | 41* | -19%
COC(=O)c1ccccc1NC(=S)NC(=O)c1ccccc1C | ? | 0% | 24% | -13 | -1 | -10%
CCS(=O)(=O)c1nc(S(=O)(=O)c2ccc(Cl)cc2)c(NCCN2CCOCC2)s1 | -23% | 6% | -7% | -7 | 4 | ?
CCCCOC(=O)C1=C(C)NC2=C(C(=O)CCC2)C1c1cc(OC)ccc1OC (stereo not drawn) | -2% | 13µM* | · | -1 | -4 | 2%
COc1ccc(Cc2c(C)nn(-c3nc(C)c(C(=O)Nc4ccc(C)cc4C)s3)c2C)cc1 | -7% | · | · | · | · | ·
Cc1cc(OCC(=O)N2CCC(c3nc4ccccc4s3)CC2)ccc1Cl | 2% | · | · | · | · | ·
Cc1ccc(CC(=O)O/N=C(\N)c2cccc([N+](=O)[O-])c2)cc1 | 4% | 15µM* | 31% | -3 | 15* | -15%
COc1ccc(-c2csc(NC(=O)C3=NN(c4ccccc4)C(=O)CC3)n2)cc1 | -2% | ? | ? | 50 | 23* | ·
O=C(O)CC(c1cccc([N+](=O)[O-])c1)N1Cc2ccccc2C1=O (stereo not drawn) | 11% | -4% | 13% | 7 | -1 | 2%
Cc1cc(C)c(S(=O)(=O)c2ccccc2C(=O)O)c(C)c1 | -21% | -5% | 7% | 0 | 7 | 3%
NNC(=O)c1cn2ccccc2n1 | 3% | -57% | ? | 60* | 29* | 1%
CC(CNC(=S)Nc1cc(F)cc(F)c1)CSc1ccc(Cl)cc1 (stereo not drawn) | 12% | ? | 0% | 32 | -4 | -4%
FC(F)(F)c1ccc(NC(=S)NC2CCCCC2)cc1 | -3% | ? | ? | 82* | 44* | ·
COc1ccccc1N1CCN(C(c2ccc(F)cc2)c2nnnn2C(C)C)CC1 (stereo not drawn) | -24% | -16% | ? | -9 | -7 | -15%
